An excerpt weighted towards active compounds, which were near 19% of everything screened.
TDP1 cell noCPT: qHTS for Inhibitors of human tyrosyl-DNA phosphodiesterase 1 (TDP1): qHTS in cells in absence of CPT. DT40 Tdp1-/- hTDP1 cells, no CPT, ATP luminescence, 48 h. Potency, µM (series often up to 46.2 µM), inactives show at the top dose activity change, negative = growth inhibition, actives largely listed as inhibitors. 420,000 tested, 15% active. AID 686978, 2013; also: potency is read from the fitted curve at half-maximal effect; nearly all actives have a fitted effect of over 55% in size
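Readout: luminescence from CellTiter-Glo after 30 min in the dark at RT. Cells: DT40 Tdp1-/- with stable hTDP1, 400/well. Exposure: compounds alone, ≥48 hr, 37 °C.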
TDP1 cell CPT: DT40-hTDP1 cell growth loss with CPT. chicken DT40 Tdp1-/-;hTDP1 cells + 20 nM CPT, ATP luminescence, 48 h. Potency, µM (series often up to 46.2 µM), without a hit: at the highest dose activity change, negative = growth inhibition, usual class: inhibitors. 420,000 tested, 12% active. AID 686979; also: potency is read from the fitted curve at half-maximal effect; nearly all actives have a fitted effect of over 55% in size
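Cell growth measured by CellTiter-Glo luminescence after a minimum 48 h, 37 C compound exposure with 20 nM CPT in Tdp1-knockout DT40 cells stably expressing hTDP1, seeded 400/well; qHTS titration format.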
ELG1 repair inh: blocks ELG1-dependent DNA repair in HEK293T cells. 330,000 tested, 2.3% active. Potency, µM (doses to about 46.1 µM), for the others: top-dose activity change, negative = inhibition, usual class: inhibitors. HEK293T ELG1-luciferase reporter, luminescence, 16 h; DNA damage induced by 5-fluorouridine; also: potency is read from the fitted curve at half-maximal effect; nearly all actives have a fitted effect of over 55% in size
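HEK293T cells expressing luciferase-tagged ELG1 (2,000/well) received 5-Fluorouridine plus compound or DMSO for 16 hr at 37 °C. Luciferase was read by ONE-Glo luminescence after 30 min at room temperature.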
HT1080 IDH1KD tx: HT-1080 IDH1 knockdown cell toxicity (counter line); AID 686971; Potency, µM (series often up to 46.1 µM), for inactives: at the highest dose activity, negative = toxicity, hits mostly cytotoxic; HT-1080 IDH1 knockdown viability, ATP luminescence, 48 h; 360,000 tested, 2% active;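 also: potency is read from the fitted curve at half-maximal effect; 0% = DMSO wells and -100% = cell-free medium wells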
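In this qHTS, HT-1080 cells depleted of IDH1 are exposed for 48 h at 37 °C to compound titrations. Toxicity is scored from CellTiter-Glo luminescence, with DMSO as full viability and medium alone as none.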
HT1080NT lethal: kills 2HG-producing HT-1080-NT fibrosarcoma cells | HT-1080-NT fibrosarcoma viability, CellTiter-Glo ATP luminescence, 48 h | Potency, µM (series often up to 46.1 µM), for inactives: top-dose activity, negative = less viability, usual class: cytotoxic | 360,000 tested, 1.6% active;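 also: NT is the 2HG producing partner of a matched IDH1 knockdown line; potency is read from the fitted curve at half-maximal effect; 0% = DMSO-treated cells and -100% = media-only wells without cells; nearly all actives have a fitted effect of over 55% in size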
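HT-1080-NT; 750 cells/well; 5% FBS RPMI; 48 h compound, 37 degrees C; CellTiter-Glo luminescence; curve fitting and curve-class assignment.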
IL-1B inflam inh: inflammasome signaling inhibition, IL-1 beta readout. THP-1 LPS/ATP IL-1B secretion, AlphaLISA, 16 h; hits give low values. activity change, % at 57.5 µM. 360,000 tested, 4.7% active. AID 743279; in the data active = activity change below about -50%; inconclusive = mostly about -30% to -49%
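Secreted IL-1B measured by AlphaLISA bead assay after 16 h compound exposure of THP-1 cells; compounds (final up to 57.5 uM) added 1 h before LPS (250 ng/mL) and ATP (1.25 mM) stimulation; lower signal means less secretion.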
Starred values were filed as active, the others as inactive; ? = inconclusive; . = not tested or not shown; ! = a repeat was not active; [ ] = remark or other dose. Unless noted, calls follow the shape of the dose curve; as a rule, active = well fitted curve in the direction sought with a large enough effect; inconclusive = small, poorly fitted or top-dose-only effect, or another doubt; inactive = no such curve, though single readings can be large; an effect the other way counts as inactive or inconclusive. Unless noted, % is scaled to controls: 0 for no effect and ±100 for the full control effect.

SMILES	TDP1 cell noCPT	TDP1 cell CPT	ELG1 repair inh	HT1080 IDH1KD tx	HT1080NT lethal	IL-1B inflam inh
S=C(NCCOCCOCCNC(=S)Nc1ccccc1)Nc1ccccc1	2%	0%	?	-12%	-14%	0
COc1ccccc1-c1c(-c2ccc(OCC(=O)NN)cc2O)n[nH]c1C(F)(F)F	13µM*	9.2µM*	-27%	-4%	-6%	-23
COc1ccc(-c2n[nH]c3c2cnc2ccc(F)cc23)cc1	8%	-2%	.	.	.	.
COc1ccc(-c2nc(C#N)c(N3CCCCC3)o2)cc1	-26%	-5%	?	-1%	8%	-11
COc1ccc(CNC(=O)OC2CC3CC2[C@H]2CCCCN2C3=O)cc1 (stereo not given in full)	-9%	9%	.	5%	17%	21
Cc1nn(CCCC(=O)NCc2ccc(F)cc2)c(=O)c2c1sc1ccccc12	-18%	-25%	.	.	.	.
CCOC(=O)c1ccc2nc(C)cc(Nc3ccc(OC(C)C)cc3)c2c1	18µM*	23µM*	.	.	.	.
CC1(C)OC(=O)C2=C(C[C@@H](CCOCc3ccccc3)O[C@@H]2c2ccc(F)cc2)O1	?	?	.	-9%	-10%	0
Cc1csc2nc(O)c(C(=O)NCCCc3ccccc3)c(=O)n12	15µM*	15µM*	?	10%	-4%	8
CCc1nc2ccc(C(=O)NCCCn3ccnc3)cn2c1N(C)C(=O)COc1ccccc1	3%	1%	.	10%	7%	18
Cc1nc2ccc(-c3nc4ccc(N)cc4[nH]3)cc2[nH]1	4.1µM*	2.9µM*	?	5%	7%	0
Cc1nc2ccc([N+](=O)[O-])cc2c(=O)n1Cc1ccccc1Br	-19%	-2%	11%	-14%	-5%	-15
Nc1cc2c(cc1Br)-c1ccc(F)cc1C2O (stereo not given)	-18%	2%	.	-1%	-13%	-9
COc1ccc(Nc2nnc(-c3ccc(C)c(S(N)(=O)=O)c3)c3ccccc23)cc1	18µM*	18µM*	.	.	.	.
COc1cccc(CC2(CO)CCCN(Cc3ccc(OC)c(C)c3OC)C2)c1 (stereo not given)	16µM*	18µM*	-24%	-10%	-13%	0
Cc1cccc(NC(=O)CSc2nccn2Cc2ccco2)c1C	1%	?	?	7%	8%	-12
Cc1cc(-c2ccccc2)nc(N2CCN(c3ccccn3)CC2)n1	?	?	19%	-22%	11%	32
COCCn1c(CNC(=O)c2ccc(C)cc2)nc2cccnc21	-4%	-19%	.	.	.	.
COc1ccccc1NC(=O)c1ccc(NC(=O)c2ccco2)cc1	16µM*	?	?	-2%	-6%	-75*
COc1ccc(-n2c(/C=C/c3cccc4ccccc34)nc3ccccc3c2=O)cc1Cl	21µM*	21µM*	.	.	.	.
Cc1cccc(C(=O)NCC(=O)OCC(=O)c2ccc(Cl)s2)c1	10%	-18%	11%	3%	18%	28
O=c1oc2ccccc2n1Cc1cccc(C(F)(F)F)c1	?	-25%	.	-6%	-9%	-5
Cn1c(NCc2ccccc2)nc2c1c(=O)n(Cc1ccc(Br)cc1)c(=O)n2C	?	?	21µM*	?	?	?
O=C(CCC(=O)N1CCN(c2cccc(Cl)c2)CC1)N1CCN(c2ccccc2)CC1	8.2µM*	18µM*	?	-18%	-3%	-18
CCOC(=O)C1(CCCc2ccccc2)CCN(C(=O)c2cncs2)CC1	23µM*	18µM*	-17%	-24%	-14%	-23
SMILES	TDP1 cell noCPT	TDP1 cell CPT	ELG1 repair inh	HT1080 IDH1KD tx	HT1080NT lethal	IL-1B inflam inh
Cc1cc(OC(C)C(=O)NCCc2c[nH]c3ccccc23)c2c(C)cc(=O)oc2c1 (stereo not given)	?	16µM*	?	-1%	-5%	-21
COC(=O)C1=C(C)N(Cc2ccccc2)C(=NCCc2c[nH]c3ccccc23)N[C@H]1c1cccc(C(F)(F)F)c1	16µM*	?	?	-19%	-28%	-50*
COc1cc(OC)c(Nc2nc3ccccc3nc2-n2nc(C)cc2C)cc1Cl	?	-10%	.	.	.	.
Cc1nn(-c2ccccc2)c(N)c1Sc1ccccc1[N+](=O)[O-]	16µM*	?	0%	-15%	-8%	10
CCCc1cc(=O)[nH]c(SCC(=O)N(C)C2CCCCC2)n1	0%	17%	10%	-8%	-1%	14
Cc1cc(N(C)C)cc(C)c1/C=C/c1ccnc2ccccc12	11µM*	14µM*	.	.	.	.
CCc1ccc(NC(=O)c2sc3ncnc(N(C)C4CCCCC4)c3c2C)cc1	21µM*	18µM*	.	.	.	.
COc1ccc(C#Cc2ccc3c(c2)c(=O)c2ccccc2n3C)cc1	18µM*	?	19%	8%	3%	59
COc1ccccc1-c1sc2cc3c(cc2c1-c1ccc(OCCN2CCCCC2)cc1)OCO3	12µM*	16µM*	-1%	?	?	?
COc1ccc(NC(=O)c2oc3ccc(S(=O)(=O)N4CCCCC4)cc3c2C)cc1Cl	13µM*	9.2µM*	.	.	.	.
COc1ccc(-n2nc(C(=O)Nc3ccc(Cl)cn3)c3c4ccccc4n(C)c3c2=O)cc1Cl	-1%	10%	.	.	.	.
O=C1C=CC(=O)N1	3.3µM*	3.3µM*	-3%	?	?	-12
Cc1cc(NC(=O)c2ccc(-c3ccccc3[N+](=O)[O-])o2)no1	?	?	15%	17%	23%	1
CC(=O)CCS(=O)(=O)c1ccc(NC(C)=O)cc1	18µM*	13µM*	10%	?	?	-8
COc1ccc(OC)c(S(=O)(=O)N2CCC(n3c(C)nc4cccnc43)CC2)c1	-12%	?	.	.	.	.
CCOC(=O)C1(C)CCCCN1C(=O)c1cccc(Cl)c1 (stereo not given)	15µM*	21µM*	.	5%	11%	17
CC(C)(C)c1ccccc1OCC(=O)NCc1ccccc1	?	?	6%	-3%	2%	20

Assay outcomes (PubChem BioAssay)
